Assay outcomes from PubChem.
Compounds with a hit are over-represented: about 3.8% of the library has one in this group of screens.
Yeast superoxide: lowers age-related superoxide in aged yeast cells | S. cerevisiae aged cells, superoxide DHE fluorescence; stronger effect = lower value | superoxide response (% of plate mean), % at 10 µM | actives 0.18% (n = 330,000);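 active means superoxide response under a set limit, about three screen SD below normal, cut at about 65% in these data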;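 further: yeast aged for seven days with compound at 30 °C before DHE staining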
MPTP inh: permeability transition pore inhibition; isolated mouse mitochondria, Ca2+ swelling absorbance, 30 min; inhibition, % at 10 µM; actives 1.4% (n = 360,000); AID 602449;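 active means inhibition of 50% or more, scaled per plate between neutral and stimulator controls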
aDG glyco up: alpha-DG glycosylation activation; Pro5-aDG cells, alpha-DG glycosylation AlphaScreen (IIH6); 0% Pro5, 100% B10-LARGE cell signal; activation, % at 10 µM; actives 0.22% (n = 360,000); AID 624168;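 active means activation of at least 8% versus controls, or a plate z-score of at least 8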;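 further: Pro5 are CHO cells carrying HIG-tagged alpha-DG that lacks glycosylation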
FAS-TE inh: inhibitors of human fatty acid synthase thioesterase domain; P49327; recombinant FAS-TE, OMFH fluorogenic substrate, fluorescence endpoint; inhibition, % at 15 µM; actives 0.67% (n = 360,000); AID 602261;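 active means compounds whose normalised, plate-corrected inhibition of enzyme fluorescence in the single-dose primary screen is 50% or more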
Mot1-301 SUMO: SUMOylation pathway inhibition by Mot1-301 growth rescue; growth rescue, % at 18.8 µM; actives 1% (n = 320,000); AID 2716; S. cerevisiae Mot1-301 growth rescue, ATP luminescence, 38.5C; percent above DMSO median, 100 means doubled;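 active means every valid replicate shows activation above 250% relative to neutral control wells; inactive means the rest, any valid replicate at or below 250%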
Cardio protect: myocardial damage modulation in H9c2 cells; H9c2 cardiomyocytes, H2O2 injury protection, ATPLite, 2 h; protection from H2O2 cell death, % at 20 µM; actives 0.63% (n = 360,000); AID 588492;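 active means compounds giving at least 50% protection of heart cells from peroxide-induced death in the single-dose screen, raw or plate-pattern-corrected value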
Rh123 counter: membrane potential counter-screen of mitochondrial pore inhibitors | shares compounds with MPTP inh | isolated mitochondria, Rhodamine 123 fluorescence | inhibition, % at 10 µM | actives 78% (n = 5,000); in the data active means inhibition above about 22%
MPTP swell DR: dose response confirmation of mitochondrial permeability transition pore inhibitors; shares compounds with MPTP inh; isolated mitochondria swelling, absorbance; IC50, µM; actives 58% (n = 780); in the data active means IC50 below about 20 µM
MPTP cs DR: counter-screen for mitochondrial permeability transition pore inhibitors, dose response | shares compounds with MPTP inh | actives 49% (n = 780) | isolated mitochondria counterscreen, fluorescence read-out | AID 651564 | IC50, µM; in the data active means IC50 below about 80 µM
Large screens that a line does not name were inactive (follow-up assays come after a bar, where shown).

O=C1/C(=C\c2cc([N+](=O)[O-])ccc2O)SC(=S)N1Cc1ccc(Cl)cc1	MPTP inh 52.1 | Rh123 counter inactive
CCOC(=O)N1CCN(C(=O)c2cc(COc3cccc(C(C)=O)c3)on2)CC1	none
NCCCCCCNS(=O)(=O)c1cccc2c(Cl)cccc12	MPTP inh 108.1 | Rh123 counter inactive | MPTP swell DR 7.44 | MPTP cs DR 46.5
O=S(=O)(Nc1nc2ccccc2nc1Nc1ccc2c(c1)OCO2)c1ccc(F)cc1	MPTP inh 51 | Rh123 counter inactive | MPTP swell DR 4.1 | MPTP cs DR <2.5
O=[N+]([O-])c1cc(S(=O)(=O)C(F)(F)F)ccc1Sc1nc2ccccc2[nH]1	MPTP inh 56.6 | Rh123 counter 90.7
N=c1n(CCO)c2ccccc2n1Cc1ccc(Cl)cc1	MPTP inh 89.2 | Rh123 counter inactive | MPTP swell DR 13.1 | MPTP cs DR 48.3
CN(C)c1ccc2nc3ccc(=O)cc-3sc2c1	none (no result: Yeast superoxide, Mot1-301 SUMO)
COc1cc(CN2CCc3ccccc3C2)cc([N+](=O)[O-])c1O	none
O=C(/C=C/c1ccco1)Oc1cc(Br)cc(/C=N/NC(=O)c2ccccc2O)c1	MPTP inh 66 | Rh123 counter 63
Fc1ccc(/C=N/NC(=S)Nc2ccc(Cl)cc2Cl)cc1	none
CCCCCCC[C@@H](C/C=C/CCC(=O)N(C)C/C(=C/Cl)C/C(=C\C(=O)N1C[C@H](O)CC1=O)OC)OC	MPTP inh 74.5 (no result: Mot1-301 SUMO) | Rh123 counter 102.0
COCCCN1CCN(C2Cc3ccccc3Sc3ccc(Cl)cc32)CC1 (stereo not given)	none
CN(C)S(=O)(=O)c1ccc(-c2csc(N/N=C/c3ccc(O)cc3)n2)cc1	MPTP inh 58 | Rh123 counter 43
O=C(CCc1ccccc1)N/N=C/c1cc(Br)ccc1O	MPTP inh 91.4 | Rh123 counter 79.8
Cc1cc(C(=O)NNC(=O)[C@H](C)NC(=O)c2ccc(Br)cc2)c(C)o1	none
Cc1ccc2[nH]c3c(N4CCN(Cc5ccccc5)CC4)ncnc3c2c1	MPTP inh 85.0 | Rh123 counter 67.8
N=c1n(Cc2ccc(Cl)cc2)c2ccccc2n1CC(O)COc1ccccc1 (stereo not given)	MPTP inh 77.7 | Rh123 counter 26.7
Cc1ccc(S(=O)(=O)N(C)c2ccccc2C(=O)Nc2c(F)cccc2F)cc1	none
O=C(Nc1ccncc1)Nc1ccc(Cl)cc1	MPTP inh 55 | Rh123 counter 98
Cc1[nH]nc(-c2ccc(O)cc2O)c1Oc1ccccc1	MPTP inh 56 | Rh123 counter 58
CCn1cc(C(=O)NCCCN2CCCC(C)C2)c(=O)c2cc(S(=O)(=O)N3CCc4ccccc4C3)ccc21 (stereo not given)	none
CCCCCCc1cc2cc(C(=O)Nc3ccccc3)c(=O)oc2cc1O	MPTP inh 73 | Rh123 counter inactive
O=C(Nc1ccc([N+](=O)[O-])cc1)Nc1cnccn1	MPTP inh 69 | Rh123 counter 89
COc1ccc(NC(=O)Nc2cccs2)cc1Cl	MPTP inh 74 | Rh123 counter 80
COc1cc2c3c(c1)C(C)CC(C)(C)N3C(=O)C2=O (stereo not given)	none
c1ccc(C(Cc2nc(-c3ccncc3)no2)c2ccccc2)cc1	MPTP inh 77.6 | Rh123 counter 71.9
CCOC(=S)SCC(=O)Nc1nc(-c2ccccc2)cs1	none
Cc1cc(C(=O)NN)c(C)o1	none
CC(=O)Nc1cccc(C(=O)OCC(=O)N(c2ccccc2)C2CCS(=O)(=O)C2)c1 (stereo not given)	none (no result: Yeast superoxide, Mot1-301 SUMO)
O=C(Nc1ccc(F)cc1)C(Sc1nc2ccccc2[nH]1)c1ccccc1 (stereo not given)	MPTP inh 97 | Rh123 counter 87
